An excerpt weighted towards active compounds, which were near 1.3% of everything screened.
NCOA1 inh: inhibits human SRC1 coactivator | 360,000 tested, 0.12% active | Q15788 | inhibition, % at 3.6 µM | HEK293 GAL4-SRC1 luciferase reporter, luminescence;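 active means inhibition above the campaign mean plus 3 SD, with each screening campaign given its own cutoff, cut at about 60% in these data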
COUP-TFII inh: inhibitors of human COUP-TFII (NR2F2); HEK293T NGFI-A luciferase reporter, luminescence; inhibition, % at 8.6 µM; 370,000 tested, 0.7% active; P24468; AID 686940;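 active means inhibition above a per-plate cutoff, mean inhibition of test wells between control levels plus 3 SD, cut at about 38% in these data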;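 further: cells cotransfected with COUP-TFII expression vector driving the NGFI-A reporter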
SRC2 inh: human SRC2 (NCOA2) inhibition. inhibition, % at 9 µM. HEK293 GAL4-SRC2 luciferase reporter, luminescence. Q15596. 370,000 tested, 0.17% active;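 active means inhibition above the mean inhibition of all tested compounds plus 3 SD, set per campaign, cut at about 52% in these data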
LRH-1 inv ag: inverse agonists of human LRH-1 (NR5A2); inhibition, % at 3.6 µM; 360,000 tested, 0.13% active; HEK293T StAR-luciferase reporter, LRH-1 transfected, 24 h; AID 602396;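 active means inhibition above the mean inhibition of all tested compounds plus 3 SD, cut at about 73% in these data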
Target sequence (O00482 whole entry, looked up): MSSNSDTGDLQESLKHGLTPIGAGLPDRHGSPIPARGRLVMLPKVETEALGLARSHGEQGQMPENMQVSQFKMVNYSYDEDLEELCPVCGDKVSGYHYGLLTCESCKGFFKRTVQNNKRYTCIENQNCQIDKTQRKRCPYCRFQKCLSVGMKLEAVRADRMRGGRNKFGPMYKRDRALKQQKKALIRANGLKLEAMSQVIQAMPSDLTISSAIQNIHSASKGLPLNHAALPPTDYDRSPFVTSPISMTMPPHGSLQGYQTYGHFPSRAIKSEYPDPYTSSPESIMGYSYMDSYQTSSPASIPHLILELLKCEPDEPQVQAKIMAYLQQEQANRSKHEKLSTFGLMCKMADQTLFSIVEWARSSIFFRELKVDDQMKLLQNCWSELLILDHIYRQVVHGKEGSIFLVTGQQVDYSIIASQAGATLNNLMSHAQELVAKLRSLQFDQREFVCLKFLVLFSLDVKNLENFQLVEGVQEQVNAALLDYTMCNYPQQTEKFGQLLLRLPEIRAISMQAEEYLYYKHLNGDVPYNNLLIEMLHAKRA
SRC3 inh: inhibits human SRC3 coactivator; HEK293 GAL4-SRC3 luciferase reporter, luminescence; 360,000 tested, 0.17% active; Q9Y6Q9; inhibition, % at 3.6 µM;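 active means inhibition above a per-campaign cutoff, the mean of all compounds plus 3 SD, cut at about 60% in these data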;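 further: higher means less SRC3-driven luciferase light from the GAL4 reporter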
Gli-Sufu block: blocks Gli-Sufu signaling in a luciferase reporter; 340,000 tested, 0.74% active; AID 588413; Sufu-KO-LIGHT fibroblasts, Gli luciferase reporter luminescence; inhibition, % at 5 µM;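 active means inhibition above about 55%, limit read from the data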
Gal4-VP16 ctr: VP16 inhibition counter-screen for COUP-TFII | 2,500 tested, 25% active | AID 687007 | shares compounds with COUP-TFII inh | HEK293 Gal4-VP16 luciferase reporter, luminescence | inhibition, % at 8.5 µM; in the data active means inhibition above about 13%
NR2F2 inh conf: confirmation of human COUP-TFII (NR2F2) inhibitors. shares compounds with COUP-TFII inh. HEK293 NGFI-A luciferase reporter, luminescence. inhibition, % at 8.5 µM. 2,500 tested, 45% active;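 active means mean inhibition over three repeats above a set limit taken from the earlier primary screen, cut at about 38% in these data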
Hits are given with their value; . = inactive; / = no result given.

SMILES	NCOA1 inh	COUP-TFII inh	SRC2 inh	LRH-1 inv ag	SRC3 inh	Gli-Sufu block	Gal4-VP16 ctr	NR2F2 inh conf
Cc1cc(C(=O)NCC2COc3ccccc3O2)c2ccccc2n1 (centres undefined)	.	38	.	.	.	.	.	.
CCOc1ccc(-n2c(SCC(=O)NN=Cc3ccc(C(=O)O)cc3)nnc2-c2cccnc2)cc1	/	.	.	/	/	/	/	/
CCCCOCCCNC(=O)C[C@H]1C[C@@]2(C(=O)OC)C(=C[C@H](C(C)(C)C)O[C@@H]2C)N(Cc2ccc(Cl)cc2Cl)C1=O	/	.	.	/	/	/	/	/
Cc1ccc(OCC(=O)c2cc(C)n(Cc3cccs3)c2C)c([N+](=O)[O-])n1	.	61	66	.	.	.	.	.
COc1c(C(O)CC(C)C)ccc2c1C(=O)OCc1cc(C)cc(O)c1O2 (centres undefined)	.	38	.	.	.	.	.	.
Cc1ccc2nc(NCC(=O)O)nc(-c3ccccc3)c2c1	.	.	.	.	.	.	/	/
O=C(Cn1nnc(-c2ccncc2)n1)Nc1ccc(Oc2ccccc2)cc1	/	.	.	/	/	/	/	/
COc1ccc(OC)c(NC(=O)Cc2nn(C)c(=O)c3ccccc23)c1	.	.	.	.	.	.	/	/
CCN(CC)c1ccc(C(=C2C=CC(=[N+](CC)CC)C=C2)c2ccc(N(CC)CC)cc2)cc1	67.3	83.4	.	95.8	78.7	87.2	57.0	79.6
Cc1cc2sc3ccc(C#CC4(O)CCCCC4)cc3c(=O)c2cc1C	88	89	82	78	87	/	89	109
Cc1ccc(NC2=C/C(=N/S(=O)(=O)c3cccs3)c3ccccc3C2=O)cc1C	.	.	.	.	.	.	/	/
Cc1ccccc1CN1C(=O)c2ccccc2S1(=O)=O	.	.	.	.	.	.	/	/
CC(C)(C)c1ccc2c(c1)OC(C(=O)N/N=C/c1ccc[nH]1)CO2 (centres undefined)	/	47	/	/	/	/	.	40
Clc1ccc([C@H]2OC[C@@]3(CNCc4ccccn4)CS[C@H](c4ccc(Cl)cc4)N23)cc1	/	.	.	/	/	/	/	/
CCN(CC(=O)NCc1ccc(Cl)cc1)C(=O)c1cc(OC)cc(OC)c1	.	53	.	.	.	.	.	.
CCN=C1NC(c2ccc(Cl)cc2)C(C(=O)OC)=C(C)N1Cc1cccc(C(F)(F)F)c1 (centres undefined)	/	.	.	/	/	/	/	/
CCc1cccc(CC)c1NC(=O)CSc1nc2ccc(N3C(=O)C4C5C=CC(C5)C4C3=O)cc2s1 (centres undefined)	.	39	.	.	.	.	.	.
COc1ccc(S[C@]2(C(=O)N3CCN(c4ncccn4)CC3)CC(=O)N(c3ccsc3)[C@@H]2c2ccc(OC)cc2)cc1	/	.	.	/	/	/	/	/
NC(=O)c1sc2nc3c(c(-c4cccnc4)c2c1N)CCC3	.	.	.	.	.	.	/	/
Cc1ccccc1/C=C/c1cc[n+](C)cc1	.	.	.	.	.	.	/	/
CCC1CSC(Nc2ccc(C(=O)/C=C/c3ccc(OC)c(OC)c3)cc2)=N1 (centres undefined)	.	60.6	.	.	.	.	.	.
COC(=O)[C@]12C[C@H](CC(=O)N3CCC(c4ccccc4)CC3)C(=O)N(CCc3ccc(OC)c(OC)c3)C1=C[C@H](C1CCCC1)O[C@@H]2C	/	.	.	/	/	/	/	/
Cc1cc(C(=O)N/N=C2\CCCc3ccccc32)c(C)o1	.	.	.	.	.	.	/	/
O=C1/C(=C/c2ccncc2)CCC/C1=C\c1ccncc1	.	84.5	74.2	.	.	.	65.9	89.7
COc1ccc2c(c1)CNC2CS(=O)(=O)NCc1ccccc1 (centres undefined)	/	.	.	/	/	/	/	/
SMILES	NCOA1 inh	COUP-TFII inh	SRC2 inh	LRH-1 inv ag	SRC3 inh	Gli-Sufu block	Gal4-VP16 ctr	NR2F2 inh conf
Oc1ccccc1-c1cc(C(F)(F)C(F)F)nc(-c2ccccc2)n1	.	.	.	.	.	.	/	/
CCOc1cccc(/C=N\NC(=O)c2cnccn2)c1O	/	.	.	/	/	/	/	/
C=CS(=O)(=O)N(Cc1ccc(F)cc1)C(=C)C(=O)OC	/	68	.	/	/	/	17	.
NC1=NC[C@H](Cc2ccc(O)cc2)N1CCCCC1CCCCC1	.	38	.	.	.	59	15	.
S=C(NN=C(c1ccccc1)c1ccccn1)N(Cc1ccccn1)Cc1ccccn1	65.9	54.2	.	.	71.4	69.0	.	45.1
CN(c1cccc(NC(=O)c2ccc(N(C)S(=O)(=O)c3ccccc3)cc2)c1)S(C)(=O)=O	.	62.9	.	.	.	.	.	.
COc1ccc(OC)c(CC(=O)Nc2ccc3c(c2)CCC3)c1	.	.	.	.	.	.	/	/
COc1ccc(-c2ocnc2C(=O)NCc2nn(-c3ccccc3)nc2C)cc1	.	60.3	.	.	.	.	.	40.5
COc1cc(C#Cc2c(-c3cncn3C)n(C)c3ccc(-c4cnc(OC)nc4)cc23)cc(OC)c1	.	45	.	.	.	.	.	.
CC(C)(C)C(=O)NCCCc1nc2ccccc2n1CCCOc1ccc(Cl)cc1	.	60	.	.	.	.	.	.
Nc1cc2c3c(cccc3c1)C(=O)N(CCN1CCCC1)C2=O	.	.	.	.	.	.	/	/
CCC(=O)NC(c1ccc(C)cc1)c1cc([N+](=O)[O-])c2cccnc2c1O (centres undefined)	.	.	.	.	.	.	/	/
COc1ccc(NC(=O)CSc2nnc(-c3cccs3)o2)cc1Cl	/	.	.	/	/	/	/	/
O=C(Nc1ccc(Cl)cc1)C1CCCN1S(=O)(=O)c1cccc2cccnc12 (centres undefined)	/	.	.	/	/	/	/	/
Cc1ccc(NC(=O)COc2ccc(N(C)C(=O)C(C)(C)C)cc2)cc1S(=O)(=O)N1CCCCC1	.	74	.	.	.	68	.	54
CCN(CC)S(=O)(=O)c1ccc(NC(=O)c2ccc(OCC3CCCO3)cc2)cc1 (centres undefined)	.	61	.	.	.	.	.	49
Cc1ccc(C(=O)N/N=C\c2ccc([N+](=O)[O-])s2)cn1	.	39.8	.	.	.	.	30.8	.
CCOc1ccccc1-n1c(SCC(=O)Nc2ccccc2C(=O)O)nc2ccccc2c1=O	.	56	.	.	.	.	23	.
O=C(NCc1cccnc1)c1ccc(-c2ccc(F)c(F)c2)c2ccoc12	.	68	.	.	.	/	.	49
Cc1ccc(-c2csc(NC(=O)C3=COCCO3)n2)cc1	.	.	.	.	.	.	/	/

Screens (PubChem BioAssay)
